Compound activity (PubChem BioAssay)
A selection: hits, their analogues and other compounds. The true share with any hit is near 1%.
APE1 inh: inhibitors of human APE1 endonuclease. Potency, µM (titrated, usually from 65.8 µM), without a hit: at the top dose activity change, negative = inhibition, hits mostly inhibitors. recombinant APE1, TAMRA/BHQ-2 abasic DNA cleavage fluorescence. P27695. hit rate 0.35% among 350,000;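 note: plate controls were vehicle for no effect and reference inhibitor for full effect; nearly all actives have a fitted effect of over 55% in size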
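Step 1: APE1 (0.75 nM) with compound, 15 min RT. Step 2: add 50 nM fluorophore/quencher THF duplex. Step 3: three fluorescence reads 60 s apart (525/598 nm); read 3 minus read 1 = reaction progress.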
L3MBTL1 inh: blocks human L3MBTL1; Q9Y468; AlphaScreen L3MBTL1–H3K9me1 peptide binding; Potency, µM (doses to about 57.1 µM), for the others: at the top dose activity, negative = inhibition, most hits filed as inhibitors; hit rate 0.66% among 230,000; note: % is set by controls: 0 for no effect and ±100 for the full control effect; nearly all actives have a fitted effect of over 60% in size
Target sequence (Q9Y468 whole entry, looked up): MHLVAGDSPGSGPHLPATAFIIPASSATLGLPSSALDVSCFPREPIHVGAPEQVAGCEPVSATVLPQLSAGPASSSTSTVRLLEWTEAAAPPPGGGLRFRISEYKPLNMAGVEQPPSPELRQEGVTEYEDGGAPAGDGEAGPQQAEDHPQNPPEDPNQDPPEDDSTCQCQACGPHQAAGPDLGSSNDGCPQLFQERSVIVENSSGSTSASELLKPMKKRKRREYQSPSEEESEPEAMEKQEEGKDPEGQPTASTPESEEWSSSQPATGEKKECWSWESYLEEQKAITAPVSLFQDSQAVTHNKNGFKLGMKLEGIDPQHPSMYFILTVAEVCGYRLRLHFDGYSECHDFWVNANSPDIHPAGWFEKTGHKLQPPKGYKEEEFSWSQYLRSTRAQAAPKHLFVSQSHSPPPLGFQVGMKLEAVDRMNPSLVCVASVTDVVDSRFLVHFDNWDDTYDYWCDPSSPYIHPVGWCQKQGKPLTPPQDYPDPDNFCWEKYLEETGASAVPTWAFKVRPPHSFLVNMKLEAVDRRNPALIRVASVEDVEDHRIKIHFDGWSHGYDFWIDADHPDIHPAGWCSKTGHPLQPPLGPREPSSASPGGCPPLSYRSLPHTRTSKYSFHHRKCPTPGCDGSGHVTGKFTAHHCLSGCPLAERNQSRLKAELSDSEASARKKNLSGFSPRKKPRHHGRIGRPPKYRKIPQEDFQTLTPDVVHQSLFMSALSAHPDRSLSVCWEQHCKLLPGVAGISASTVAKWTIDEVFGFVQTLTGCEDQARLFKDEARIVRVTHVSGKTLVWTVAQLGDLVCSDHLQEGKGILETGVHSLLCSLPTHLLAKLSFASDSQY
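Displacement of a biotinylated histone H3(1-15) peptide monomethylated at Lys9 (75 nM) from L3MBTL1 (50 nM) was measured by AlphaScreen after a 30 min room-temperature compound incubation; cefsulodin titration served as intraplate control.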
BLM helicase inh-1: inhibitors of human Bloom syndrome helicase BLM. P54132. AID 2528. hit rate 0.2% among 350,000. Potency, µM (top dose mostly 56.1 µM), inactives show at the top dose activity change, negative = inhibition, most hits filed as inhibitors. recombinant BLM DNA unwinding, fluorescence dequenching;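 note: plate controls were vehicle for no effect and no enzyme for full effect; nearly all actives have a fitted effect of over 35% in size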
WRN helicase inh-1: inhibitors of human WRN helicase. Q14191. WRN helicase unwinding, fluorescent forked duplex, kinetic. Potency, µM (highest dose often 114 µM), for the others: at the highest dose activity change, negative = inhibition, actives largely listed as inhibitors. hit rate 0.46% among 360,000. AID 651768; note: % is set by controls: 0 for no effect and ±100 for the full control effect; nearly all actives have a fitted effect of over 55% in size
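WRN at 20 nM final was preincubated with compound for 15 min at room temperature; reaction started with 100 nM forked duplex oligonucleotide carrying fluorophore and quencher plus 2 mM ATP (final). Unwinding followed kinetically by red fluorescence (ex 525/em 598 nm).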
RECQ1 helicase: RECQ1 (human) helicase inhibition. P46063. RECQ1 DNA unwinding, red fluorescence kinetic read. Potency, µM (highest dose often 57.3 µM), inactives show at the highest dose activity, negative = inhibition, hits mostly inhibitors. hit rate 0.54% among 240,000. AID 2549;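 note: plate controls were vehicle for no effect and no enzyme for full effect; nearly all actives have a fitted effect of over 30% in size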
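RECQ1T1 50 nM; forked duplex (20 bp + 30-nt ss tails) 200 nM, ATP 2 mM final; pH 8.0, 2 mM MgCl2, 2.5 ug/ml poly(dI-dC); 15 min compound preincubation; discontinuous kinetic read over 2 h at RT.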
FEN1 inh: blocks human flap endonuclease 1. P39748. Recombinant FEN1 flap cleavage, fluorescence, 15 min. Potency, µM (series often up to 114 µM), inactives show at the top dose activity change, negative = inhibition, hits mostly inhibitors. hit rate 0.35% among 390,000; note: % is set by controls: 0 for no effect and ±100 for the full control effect; nearly all actives have a fitted effect of over 65% in size
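Enzyme 10 nM, 15 min RT preincubation with compound; start with substrate 50 nM final; reads at 0 and 15 min; qHTS titration, four-parameter Hill fit.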
WRN helicase inh-2: WRN helicase inhibition, cherry-pick retest. hit rate 63% among 610. AID 720497. WRN helicase DNA unwinding, fluorescence kinetic. shares compounds with WRN helicase inh-1. Potency, µM (series often up to 57.1 µM), without a hit: top-dose activity, negative = inhibition, actives largely listed as inhibitors; note: nearly all actives have a fitted effect of over 65% in size
TO DNA binding: counter-screen for WRN helicase inhibitors: DNA binding. hit rate 10% among 610. AID 720499. thiazole orange DNA binding displacement, fluorescence. Potency, µM (titrated, usually from 57.1 µM), inactives show at the top dose activity change, negative = inhibition, usual class: inhibitors. shares compounds with WRN helicase inh-1;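 note: drop in dye fluorescence marks compound binding to DNA; % is set by controls: 0 for no effect and ±100 for the full control effect; nearly all actives have a fitted effect of over 60% in size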
BLM helicase inh-2: blocks human BLM helicase in WRN counterscreen | AID 720503 | Potency, µM (top dose mostly 57.1 µM), for the others: at the highest dose activity change, negative = inhibition, hits mostly inhibitors | Recombinant BLM helicase DNA unwinding, red fluorescence | hit rate 60% among 610 | shares compounds with WRN helicase inh-1; note: nearly all actives have a fitted effect of over 60% in size
Starred values were filed as active, the others as inactive; i = inactive; ? = inconclusive; · = no result given; [ ] = another dose, or the depositor's remark. Calls come from the whole dose curve; as a rule, active = well fitted curve in the direction sought with a large enough effect; inconclusive = small, poorly fitted or top-dose-only effect, or another doubt; inactive = no such curve, though single readings can be large; an effect the other way counts as inactive or inconclusive. Potency is the fitted concentration of half-maximal effect.

SMILES | APE1 inh | L3MBTL1 inh | BLM helicase inh-1 | WRN helicase inh-1 | RECQ1 helicase | FEN1 inh | WRN helicase inh-2 | TO DNA binding | BLM helicase inh-2
CCCCN1C(=O)/C(=C\c2ccco2)C(=O)N(CCc2ccccc2)C1=O | ? | ? | ? | 31.6µM* | 31.6µM* | 56.2µM* | ? | -9.0% | 21.5µM*
CC[C@H]1[C@@H]2C[C@H]3[C@@H]4N(C)c5ccccc5[C@]45C[C@@H](C2[C@H]5O)N3[C@@H]1O (stereo not given in full) | 1.5%[21 µM] | · | · | · | · | · | · | · | ·
O=[N+]([O-])c1cc(Cl)c(Cl)c(Cl)c1 | -1.7% | · | · | · | -4.6% | · | · | · | ·
Cc1ccc(/C=C2/C(=O)NC(=O)N(C)C2=O)cc1 | 5.5% | 3.3% | -1.9% | ? | -14.3% | 1.4% | · | · | ·
CCN(CC)c1ccc(/C=C2\C(=O)NC(=O)N(Cc3ccco3)C2=O)cc1 | ? | -26.7% | 3.6% | 28.2µM* | ? | ? | ? | 1.3% | ?
COc1c(C(C)(C)C)cc([N+](=O)[O-])c(C)c1[N+](=O)[O-] | 1.2% | · | · | · | -5.2% | · | · | · | ·
CCCCN1C(=O)/C(=C/c2ccc(N(C)C)cc2)C(=O)N(Cc2ccco2)C1=O | ? | ? | ? | 28.2µM* | 28.2µM* | ? | ? | 2.8% | 21.5µM*
COc1cc(CC2(CCc3ccncc3)C(=O)NC(=O)NC2=O)cc(OC)c1OC | 9.6% | -1.1% | -6.7% | 8.9% | i | 0.0% | · | · | ·
Cc1cc(/C=C2\C(=O)NC(=O)N(c3ccccc3F)C2=O)c(C)n1-c1cc(C(=O)O)cc(C(=O)O)c1 | 10.6µM* | · | 44.2% | 39.8µM* | · | ? | ? | -8.0% | -4.5%
CN(CC(=O)O)C(=O)[C@H](Cc1ccccc1)NC(=O)[C@@H](CCCN=C(N)N)NC(=O)[C@@H](N)Cc1ccc(O)cc1 | -7.9% | · | -1.3% | · | -4.3% | · | · | · | ·
O=C(Nc1ccc2oc(-c3cccnc3)nc2c1)c1ccc(-c2cccc(Cl)c2)o1 | · | · | ? | · | · | ? | 19.2µM* | 13.7% | 6.81µM*
CC1=C(O)C(=O)C=C2C1=CC=C1C2(C)CCC2(C)C3CC(C)(C(=O)O)CCC3(C)CCC12C (stereo not given) | · | · | · | 25.1µM* | · | 39.8µM* | ? | -19.3% | 21.5µM*
Oc1c(Cl)c(Cl)cc(Cl)c1Cl | 2.7% | · | · | · | 0.0% | · | · | · | ·
